Among all 96,000 compounds or so, about 20,000 (21%) were called active.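 How the source made its calls: active means CYP2C19 inhibition above a set limit at 5 µM in the primary screen (cut at about 50% in these data); inactive means the rest.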 A selection follows.

For this assay, the target named is Cytochrome P450 2C19 (Homo sapiens) (UniProt P33261). Put plainly: blockers of cytochrome P450 2C19 activity – biochemical, luminescence, ADME assay, primary screen (AID 778).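 Further: plate controls were negative control wells for no effect and 2.5 mM tranylcypromine positive control for full effect.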 As to conditions: CYP2C19 Supersomes, luciferin-H EGE luminescence, 30 min; at 5 µM; stronger effect = higher value.
Cytochrome P450 2C19 (Homo sapiens), sequence (P33261 whole entry, looked up): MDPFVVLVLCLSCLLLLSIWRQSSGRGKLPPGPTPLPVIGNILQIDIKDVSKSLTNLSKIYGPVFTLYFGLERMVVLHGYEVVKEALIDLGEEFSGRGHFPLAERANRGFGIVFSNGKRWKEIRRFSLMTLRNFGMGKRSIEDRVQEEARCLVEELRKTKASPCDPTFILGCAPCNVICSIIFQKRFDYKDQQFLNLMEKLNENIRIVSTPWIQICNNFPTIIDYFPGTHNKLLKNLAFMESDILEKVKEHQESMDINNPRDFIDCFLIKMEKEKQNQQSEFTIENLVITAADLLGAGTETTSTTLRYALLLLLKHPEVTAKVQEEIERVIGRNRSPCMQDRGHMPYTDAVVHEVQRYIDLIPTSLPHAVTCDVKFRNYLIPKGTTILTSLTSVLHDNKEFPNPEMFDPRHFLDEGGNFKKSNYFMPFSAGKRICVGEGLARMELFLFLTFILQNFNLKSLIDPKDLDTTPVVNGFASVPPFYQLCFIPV
Usually inhibition stands for the change of the read-out against control, counted positive when it falls. In the case of `CCCc1nnc(NC(=O)c2cc(OC)cc(OC)c2)s1`, the inhibition is 32.5% (inactive).
The same measure for `COC(=O)c1ccc(C(=O)Nc2cc(Cl)ccc2Cl)cc1NC(=O)c1ccccc1C`: 4.7% (inactive).
Turning to `CC(C)(C)NC(=O)Cn1cnc([N+](=O)[O-])n1`, the inhibition is 6.1% (inactive).
With `CCOCCN(C=O)c1cccc(OC)c1` the figure was 26.6% (inactive); with `CS(=O)(=O)Nc1cccc(C2=NN(S(=O)(=O)c3ccccc3)C(c3cccs3)C2)c1` (stereo unspecified), 72.2% (active).
For the compound `CCc1ccc(CNC(=O)CCc2nc(-c3cccs3)no2)cc1`, the inhibition was 37.6% (inactive).
`CCCCOC(=O)c1ccc(N2C(=O)CC(N3CCN(C/C=C/c4ccccc4)CC3)C2=O)cc1` (stereo unspecified): the inhibition was 86.2% (active).
With `NC(=O)CSC1=Nc2ccccc2C2=NC(CCC(=O)NCc3ccc(F)cc3)C(=O)N12` (stereo unspecified) the figure was 47.9% (inactive).
The same measure for `CCOc1nnc(C)c2c(C)n(-c3cccc(Cl)c3)nc12`: 45.7% (inactive); for `Cc1ccc(C(=O)Nc2c(C#N)c(C)c(C)n2Cc2ccccc2)cc1`: 23.9% (inactive).
Regarding `CCOC(=O)C(CCOc1cccc(CC)c1)C(=O)OCC`, the inhibition is 42% (inactive).
Regarding `O=C1CCCc2c1nc(-c1cccc(Cl)c1)n2O`, the inhibition was -3.8% (inactive).
The same measure for `Cc1ccc(C(=O)c2c(NC(=O)c3ccncc3)sc3c2CCCC3)cc1`: 28.7% (inactive); for `CC(C)NC(=O)c1ccc(Sc2ccccc2)c([N+](=O)[O-])c1`: 36.8% (inactive).
As to `COc1ccc(-c2cc(C(=O)n3cnc4ccccc43)c3ccccc3n2)cc1`, the inhibition was 74.8% (active).
With `COc1ccc([N+](=O)[O-])cc1C1NN=C(c2cccc3ccccc23)S1` (stereo unspecified) the figure was 32.4% (inactive); with `O=C(CNS(=O)(=O)c1ccc(Br)s1)NCc1ccc2c(c1)OCO2`, 63.1% (active).
On to `COc1ccc(CC(=O)Nc2sc(Cc3ccccc3)c(C)c2C(N)=O)cc1`, for which the inhibition was 1% (inactive).
With `O=C(Cn1nc(Cc2cccnc2)c2ccccc2c1=O)NCC1CCCO1` (stereo unspecified) the figure was 16.7% (inactive); with `CCOC(=O)[C@H]1CCC[C@@H](NS(=O)(=O)c2ccc(NC(C)=O)cc2)C1`, 57.9% (active).
The same measure for `Cc1ccc(OCc2nnc(NC(=O)OCC(C)C)s2)cc1`: 5.9% (inactive); for `CC(=O)Nc1ccc(S(=O)(=O)N2CCSCC2)cc1`: 11.2% (inactive); for `CC1(C)Cc2c(sc3nc4n(c(=N)c23)CCCCC4)CO1`: -6.4% (inactive).
For the compound `C=CCSc1nc2c(c(=O)[nH]1)C(C(C)C)C(C#N)=C(N)O2` (stereo unspecified), the inhibition is -15.8% (inactive).
The same measure for `O=C(CSc1nnc(Cn2cnc3ccccc32)o1)c1ccccc1`: 6.9% (inactive); for `CCCn1c(SCC(=O)c2ccc3c(c2)OCCO3)nnc1C(C)C`: 16.5% (inactive).

Values taken from PubChem BioAssay AID778 (Sanford-Burnham Center for Chemical Genomics, 2007).
